Experimental findings from PubChem BioAssay (EPA / NIEHS) are described below.

Results filed as inconclusive are left out. Active and inactive are the calls of the source. How the source made its calls, unless noted: active means hit-call score of the fitted dose curve at least 0.9, where 1 is the maximum; inconclusive means response in the unintended direction; inactive means score below 0.9.

Assay [1] has as its target Glucocorticoid receptor (Homo sapiens) (UniProt P04150). In words: ATG_GR_TRANS: Attagene TRANS-FACTORIAL HepG2 Assay for human Glucocorticoid Receptor (GR) (AID 2282978).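 Further: activators score as hits since higher reporter transcript over DMSO is fitted.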 The settings on record: HepG2 Attagene TRANS GR reporter, mRNA transcription. The method, boiled down: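 After 24 h incubation with test chemical, transfected HepG2 cells were lysed for RNA; reporter cDNA was amplified, FAM-labelled, HpaI-digested and sized on a capillary analyser. Signal gain relative to DMSO was scored.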

Assay [2] addresses Bile acid receptor (Homo sapiens) (UniProt Q96RI1). The assay is described as follows: ATG_FXR_TRANS: Attagene TRANS-FACTORIAL HepG2 Assay for Farnesoid X Receptor (FXR) (AID 2282979).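 Further: hits raise reporter mRNA above DMSO so AC50 marks FXR activation.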 The settings on record: HepG2 Attagene TRANS FXR-GAL4 reporter transcription. The method, boiled down:
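HepG2 cells transiently transfected with reporter constructs in which a chimeric FXR-GAL4 protein drives a GAL4-UAS reporter; 24 h compound exposure. Reporter mRNA measured by RT-PCR, FAM labelling, HpaI digestion and capillary electrophoresis; gain-of-signal versus DMSO.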

Assay [3] has as its target Oxysterols receptor LXR-beta (Homo sapiens) (UniProt P55055). The assay is described as follows: ATG_LXRb_TRANS: Attagene TRANS-FACTORIAL HepG2 Assay for human Liver X Receptor beta (LXRb) (AID 2282981). The settings on record: HepG2 Attagene TRANS GAL4-LXRb reporter, mRNA. The essentials: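 Measures induction of a Gal4-driven reporter transcript in HepG2 cells expressing an exogenous LXRb-Gal4 fusion. Cells are exposed to compound for 24 h before RNA isolation and RT-PCR with capillary electrophoresis detection.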

Assay [4] has as its target Hepatocyte nuclear factor 4-alpha (Homo sapiens) (UniProt P41235). In words: ATG_HNF4a_TRANS: Attagene TRANS-FACTORIAL HepG2 Assay for human Hepatocyte Nuclear Factor 4 alpha (HNF4a) (AID 2282982). The following applies: HepG2 HNF4a transactivation reporter, mRNA readout. The essentials: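 In this trans-factorial format, a chimeric HNF4a-GAL4 fusion drives a GAL4-UAS reporter in transfected HepG2 liver cells. After 24 h treatment, reporter mRNA induction is measured by RT-PCR with capillary electrophoresis, relative to DMSO.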

Assay [5] in a line: ATG_M_32_TRANS: Attagene TRANS-FACTORIAL HepG2 Assay for M32 Transcription Factor (Internal Marker) (AID 2282984).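 Further: transcript level of a background control reporter unit measured by RT-PCR and capillary electrophoresis.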 The following applies: HepG2 Attagene TRANS M32 internal marker reporter. The method, boiled down: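 After 24 h dosing of transfected HepG2 cells, total RNA was reverse-transcribed, reporter sequences PCR-amplified, 6-FAM labelled by primer extension and HpaI-digested before capillary electrophoresis. Signal increase over DMSO was fitted.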

The target of assay [6] is Transcriptional activator Myb (Homo sapiens) (UniProt P10242). In words: ATG_Myb_CIS: Attagene CIS-FACTORIAL HepG2 Assay for human Myeloblastosis (Myb) Proto-Oncogene Transcription Factor (AID 2282986; active means hit-call score of the fitted dose curve at least 0.9, where 1 is the maximum; inactive means score below 0.9). The settings on record: HepG2 Attagene CIS-FACTORIAL Myb reporter transcription; actives raise or lower the signal. The method, boiled down:
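After 24 h of compound dosing, total RNA from transfected HepG2 cells is reverse-transcribed and the reporter sequences amplified, labeled and separated by capillary electrophoresis. Values come from bidirectional fitting against DMSO.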

Assay [7] concerns the target Nuclear respiratory factor 1 (Homo sapiens) (UniProt Q16656). The assay is described as follows: ATG_NRF1_CIS: Attagene CIS-FACTORIAL HepG2 Assay for human Nuclear Respiratory Factor 1 (NRF1) Orphan Gene (AID 2282987; active means hit-call score of the fitted dose curve at least 0.9, where 1 is the maximum; inactive means score below 0.9). The following applies: HepG2 NRF1 cis-element reporter, Attagene multiplex; actives raise or lower the signal. The essentials: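 Measured: fluorescent reporter-specific RT-PCR products from transfected HepG2 cells, separated by capillary electrophoresis. Exposure lasted 24 h. Analysis used bidirectional curve fitting with DMSO as negative control.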

Assay [8] addresses Oxysterols receptor LXR-alpha (Homo sapiens) (UniProt Q13133). The assay is described as follows: ATG_LXRa_TRANS: Attagene TRANS-FACTORIAL HepG2 Assay for human Liver X Receptor alpha (LXRa) (AID 2282980). The following applies: HepG2 Attagene TRANS reporter, LXRa transactivation. The method, boiled down:
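HepG2 cells were transiently transfected with multiplexed reporter units driven by chimeric LXRa–GAL4 fusion proteins, then dosed for 24 h. Reporter mRNA was quantified by RT-PCR, fluorescent labelling and capillary electrophoresis; gain of signal fitted against DMSO baseline.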

The nature of assay [9]: ATG_M_06_TRANS: Attagene TRANS-FACTORIAL HepG2 Assay for M06 Transcription Factor (Internal Marker) (AID 2282983). The following applies: HepG2 Attagene TRANS M06 internal marker reporter. The method, boiled down: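 In this multiplexed HepG2 system, compounds are incubated 24 h with cells carrying GAL4-UAS reporter units. Reporter RNA is amplified and resolved by capillary electrophoresis, and induction is scored against DMSO.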

In assay [10] the target is Nuclear receptor subfamily 4 group A member 2 (Homo sapiens) (UniProt P43354). In words: ATG_NURR1_TRANS: Attagene TRANS-FACTORIAL HepG2 Assay for human Nuclear Receptor Related Protein 1 (NURR1) (AID 2282985). The settings on record: HepG2 Attagene TRANS reporter, mRNA readout. The essentials: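 Chimeric NR-Gal4 fusion activity measured in HepG2 after 24 h treatment. Reporter transcripts detected by RT-PCR and capillary electrophoresis fluorescence; positive-direction curve fitting against DMSO.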
Chain of Nuclear receptor subfamily 4 group A member 2 (Homo sapiens) (P43354 whole entry, looked up, the tested form may be a part): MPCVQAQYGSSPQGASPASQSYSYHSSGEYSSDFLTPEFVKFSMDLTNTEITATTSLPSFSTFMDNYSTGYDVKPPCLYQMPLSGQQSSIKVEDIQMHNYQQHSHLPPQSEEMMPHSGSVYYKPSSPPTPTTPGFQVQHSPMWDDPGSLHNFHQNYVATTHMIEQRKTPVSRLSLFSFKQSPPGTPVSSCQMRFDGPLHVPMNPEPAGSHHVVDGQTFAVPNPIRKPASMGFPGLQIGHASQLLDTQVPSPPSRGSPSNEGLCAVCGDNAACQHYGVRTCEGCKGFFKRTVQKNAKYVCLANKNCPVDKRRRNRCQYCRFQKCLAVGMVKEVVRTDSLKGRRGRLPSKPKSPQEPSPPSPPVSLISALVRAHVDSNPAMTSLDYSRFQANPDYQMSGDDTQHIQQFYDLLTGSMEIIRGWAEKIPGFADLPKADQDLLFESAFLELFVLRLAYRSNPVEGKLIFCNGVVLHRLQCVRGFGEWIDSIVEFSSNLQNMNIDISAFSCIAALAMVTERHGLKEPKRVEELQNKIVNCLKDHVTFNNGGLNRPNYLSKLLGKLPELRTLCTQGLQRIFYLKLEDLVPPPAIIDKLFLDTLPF

Chain of Nuclear respiratory factor 1 (Homo sapiens) (Q16656 whole entry, looked up): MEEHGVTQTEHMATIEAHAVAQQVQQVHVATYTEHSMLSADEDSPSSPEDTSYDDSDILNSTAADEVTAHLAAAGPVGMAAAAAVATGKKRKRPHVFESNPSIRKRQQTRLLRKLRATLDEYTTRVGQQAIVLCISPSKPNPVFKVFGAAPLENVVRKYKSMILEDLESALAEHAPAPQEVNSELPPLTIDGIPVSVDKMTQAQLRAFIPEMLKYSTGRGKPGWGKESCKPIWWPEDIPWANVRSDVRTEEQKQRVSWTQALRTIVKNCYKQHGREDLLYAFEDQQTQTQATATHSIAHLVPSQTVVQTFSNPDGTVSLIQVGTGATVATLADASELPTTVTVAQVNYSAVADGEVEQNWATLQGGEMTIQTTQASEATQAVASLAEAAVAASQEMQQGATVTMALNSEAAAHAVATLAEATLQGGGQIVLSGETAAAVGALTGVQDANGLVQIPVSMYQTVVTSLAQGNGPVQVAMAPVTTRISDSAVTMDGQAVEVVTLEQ
Chain of Transcriptional activator Myb (Homo sapiens) (P10242 whole entry, looked up): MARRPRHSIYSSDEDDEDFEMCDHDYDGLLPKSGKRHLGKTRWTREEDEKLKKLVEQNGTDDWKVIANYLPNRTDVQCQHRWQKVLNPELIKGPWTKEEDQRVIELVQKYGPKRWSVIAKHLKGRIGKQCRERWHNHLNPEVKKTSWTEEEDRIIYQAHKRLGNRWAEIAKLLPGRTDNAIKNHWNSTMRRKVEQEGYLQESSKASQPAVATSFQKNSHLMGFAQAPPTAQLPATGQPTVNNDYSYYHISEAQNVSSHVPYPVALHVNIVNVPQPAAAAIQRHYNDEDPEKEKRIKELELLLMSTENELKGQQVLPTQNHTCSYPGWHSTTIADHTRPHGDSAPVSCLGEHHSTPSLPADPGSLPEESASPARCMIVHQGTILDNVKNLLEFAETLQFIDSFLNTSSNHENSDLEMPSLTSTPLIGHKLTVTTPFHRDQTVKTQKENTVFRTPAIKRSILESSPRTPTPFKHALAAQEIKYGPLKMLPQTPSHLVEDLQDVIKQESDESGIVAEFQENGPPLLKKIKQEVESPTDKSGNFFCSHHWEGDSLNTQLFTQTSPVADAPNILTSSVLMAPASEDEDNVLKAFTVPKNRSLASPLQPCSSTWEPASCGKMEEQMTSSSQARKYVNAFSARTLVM
Chain of Bile acid receptor (Homo sapiens) (Q96RI1 whole entry, looked up, the tested form may be a part): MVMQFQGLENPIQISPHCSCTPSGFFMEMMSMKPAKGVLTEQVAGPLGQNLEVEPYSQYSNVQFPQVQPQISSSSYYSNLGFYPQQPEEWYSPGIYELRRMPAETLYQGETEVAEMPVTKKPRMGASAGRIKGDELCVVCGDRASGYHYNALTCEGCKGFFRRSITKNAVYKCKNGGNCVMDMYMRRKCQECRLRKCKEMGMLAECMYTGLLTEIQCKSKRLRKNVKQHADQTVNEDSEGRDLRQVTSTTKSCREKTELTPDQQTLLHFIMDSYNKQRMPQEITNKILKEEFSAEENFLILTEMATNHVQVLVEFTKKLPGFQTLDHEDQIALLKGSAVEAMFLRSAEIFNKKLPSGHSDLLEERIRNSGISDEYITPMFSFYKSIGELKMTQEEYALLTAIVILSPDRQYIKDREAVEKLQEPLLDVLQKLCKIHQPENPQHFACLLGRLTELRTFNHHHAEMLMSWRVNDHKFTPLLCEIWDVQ
Chain of Oxysterols receptor LXR-alpha (Homo sapiens) (Q13133 whole entry, looked up, the tested form may be a part): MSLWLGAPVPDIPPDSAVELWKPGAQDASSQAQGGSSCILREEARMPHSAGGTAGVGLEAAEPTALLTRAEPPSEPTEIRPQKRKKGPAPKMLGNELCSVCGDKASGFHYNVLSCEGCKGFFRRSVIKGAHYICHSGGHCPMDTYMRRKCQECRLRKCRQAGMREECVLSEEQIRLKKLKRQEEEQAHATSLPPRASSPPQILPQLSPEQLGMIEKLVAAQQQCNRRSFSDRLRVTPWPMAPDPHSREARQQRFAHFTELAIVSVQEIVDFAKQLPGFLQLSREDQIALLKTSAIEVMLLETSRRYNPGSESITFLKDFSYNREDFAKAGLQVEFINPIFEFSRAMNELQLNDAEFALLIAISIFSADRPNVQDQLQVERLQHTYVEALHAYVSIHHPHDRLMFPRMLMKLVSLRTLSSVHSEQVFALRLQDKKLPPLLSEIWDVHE
Chain of Glucocorticoid receptor (Homo sapiens) (P04150 whole entry, looked up): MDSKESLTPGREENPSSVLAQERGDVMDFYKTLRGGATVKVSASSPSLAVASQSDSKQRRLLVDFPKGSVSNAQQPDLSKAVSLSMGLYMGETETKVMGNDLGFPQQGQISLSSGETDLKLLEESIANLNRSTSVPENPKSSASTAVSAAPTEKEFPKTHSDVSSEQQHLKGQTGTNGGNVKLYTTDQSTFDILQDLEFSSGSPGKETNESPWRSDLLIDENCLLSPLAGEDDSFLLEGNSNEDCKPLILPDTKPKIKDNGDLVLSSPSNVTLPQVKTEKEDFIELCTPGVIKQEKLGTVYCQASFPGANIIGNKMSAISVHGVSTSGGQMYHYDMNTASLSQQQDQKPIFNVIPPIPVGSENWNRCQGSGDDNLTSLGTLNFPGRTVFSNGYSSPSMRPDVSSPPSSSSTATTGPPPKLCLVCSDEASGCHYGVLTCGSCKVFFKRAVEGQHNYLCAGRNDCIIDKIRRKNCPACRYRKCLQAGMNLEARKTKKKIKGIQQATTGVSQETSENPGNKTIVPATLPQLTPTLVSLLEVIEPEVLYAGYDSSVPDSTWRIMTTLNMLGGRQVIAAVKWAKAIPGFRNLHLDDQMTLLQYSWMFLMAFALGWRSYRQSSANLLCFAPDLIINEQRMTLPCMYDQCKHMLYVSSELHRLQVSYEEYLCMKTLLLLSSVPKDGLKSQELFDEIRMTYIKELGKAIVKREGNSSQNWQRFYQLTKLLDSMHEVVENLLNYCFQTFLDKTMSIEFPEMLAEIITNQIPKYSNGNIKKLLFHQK
Chain of Oxysterols receptor LXR-beta (Homo sapiens) (P55055 whole entry, looked up, the tested form may be a part): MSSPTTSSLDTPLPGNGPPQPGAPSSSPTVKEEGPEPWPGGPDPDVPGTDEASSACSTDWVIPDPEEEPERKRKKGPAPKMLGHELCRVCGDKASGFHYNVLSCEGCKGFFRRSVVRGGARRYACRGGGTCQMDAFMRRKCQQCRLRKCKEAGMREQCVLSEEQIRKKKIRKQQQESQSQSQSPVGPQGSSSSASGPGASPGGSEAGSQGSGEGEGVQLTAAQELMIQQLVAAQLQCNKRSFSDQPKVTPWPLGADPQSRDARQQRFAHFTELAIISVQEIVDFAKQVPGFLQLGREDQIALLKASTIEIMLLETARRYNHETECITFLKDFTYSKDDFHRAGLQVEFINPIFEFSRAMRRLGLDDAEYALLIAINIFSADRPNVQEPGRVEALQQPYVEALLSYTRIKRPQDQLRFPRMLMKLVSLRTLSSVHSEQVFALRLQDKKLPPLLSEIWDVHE
Chain of Hepatocyte nuclear factor 4-alpha (Homo sapiens) (P41235 whole entry, looked up, the tested form may be a part): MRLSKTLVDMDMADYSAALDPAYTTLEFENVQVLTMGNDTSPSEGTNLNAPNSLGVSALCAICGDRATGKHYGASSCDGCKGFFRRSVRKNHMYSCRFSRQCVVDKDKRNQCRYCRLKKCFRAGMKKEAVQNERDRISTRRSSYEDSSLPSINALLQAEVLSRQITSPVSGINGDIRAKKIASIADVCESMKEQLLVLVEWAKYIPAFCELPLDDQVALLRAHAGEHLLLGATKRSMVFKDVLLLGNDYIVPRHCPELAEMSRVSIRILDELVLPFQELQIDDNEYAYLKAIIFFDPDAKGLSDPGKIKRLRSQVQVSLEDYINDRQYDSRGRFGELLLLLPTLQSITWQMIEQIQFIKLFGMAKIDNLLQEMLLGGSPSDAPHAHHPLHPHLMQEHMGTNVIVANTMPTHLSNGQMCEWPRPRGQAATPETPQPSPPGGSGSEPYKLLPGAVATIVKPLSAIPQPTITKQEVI

For `O=P(OCCCl)(OCCCl)OCCCl`, the molecule was classed as inactive in assay [1], in [2], in [3], in assay [4], in [5] and in assay [6]. Also, in assay [7], the call was inactive.
With `O=C(Oc1ccc(Br)cc1)N1CCN2CCC1CC2`, the molecule was classed as inactive in assay [1], in assay [8], in [5], in assay [6] and in assay [7].
Take `OCCCl`: the result in assay [1], in assay [2], in assay [8], in [3], in assay [9] and in [6] was inactive. For the same molecule, in assay [7], the molecule was called inactive.
Consider `N#CC(Br)Br`, for which the result in assay [1], in [2], in assay [8], in assay [3], in [9] and in assay [5] was inactive. Further, the molecule was called inactive in [6] and in [7].
`Nc1ccc(Cl)cc1N`: the molecule was called inactive in [1], in [2], in assay [8], in [3], in assay [9] and in assay [5]. Besides, the molecule was classed as inactive in [10], in [6] and in assay [7].
Take `CCC(C)c1ccc(O)cc1` (stereo unspecified): the molecule was called inactive in [1], in assay [2], in [3], in [9], in assay [5] and in assay [10]. Besides, the molecule was classed as inactive in assay [6] and in assay [7].
In the case of `CC(C)(O)c1cnn2c(-c3ccc(F)c(-c4c(F)cccc4C#N)c3)cnc2n1`, the result in assay [1], in assay [5] and in assay [6] was inactive. In addition, the values for the AC50 in assay [2] and in [7] were 14.5 µM (active) and 8.4 µM (active), respectively.
As to `CC(C)COC(=O)c1ccccc1C(=O)OCC(C)C`, the molecule was classed as inactive in assay [1], in [2], in assay [9], in [5], in [10] and in assay [6]. Besides, the call in assay [7] was inactive.
Consider `Nc1ccc(Cc2ccc(N)cc2)cc1`, for which the molecule was classed as inactive in [1], in assay [2], in assay [8], in [9], in assay [5] and in assay [6]. For the same molecule, in [7], the molecule was called inactive.
`c1ccc2c(c1)oc1ccccc12`: the outcome in assay [1], in assay [3], in [9], in [5], in assay [10] and in [6] was inactive. Besides, in assay [7], the result was inactive.
Regarding `CCCCCCCCOC(=O)c1ccc(C(=O)OCCCCCCCC)c(C(=O)OCCCCCCCC)c1`, the result in [1], in assay [8], in assay [4], in [10], in assay [6] and in assay [7] was inactive.
On to `Clc1ccc(C(c2ccc(Cl)cc2)C(Cl)(Cl)Cl)cc1`, for which the molecule was called inactive in assay [1], in assay [3], in assay [9], in [5], in assay [10] and in assay [6]. In [7], the molecule was called inactive.
For the molecule `C=CCc1ccc2c(c1)OCO2`, the molecule was called inactive in assay [1], in [8], in [4], in assay [9], in assay [5] and in [10]. The call in assay [6] and in assay [7] was inactive.
With `CCCCOC(=O)c1ccccc1C(=O)OCc1ccccc1`, the molecule was called inactive in [1], in assay [8], in assay [4], in assay [9], in assay [5] and in assay [6]. In addition, in [7], the result was inactive.
Regarding `Clc1ccc(C(c2ccc(Cl)cc2)C(Cl)Cl)cc1`, the molecule was classed as inactive in assay [1], in assay [2], in assay [3], in [9], in assay [5] and in [10]. In addition, the outcome in assay [6] and in assay [7] was inactive.
As for `Oc1ccccc1Cl`, the call in assay [1], in assay [3], in assay [9], in [5], in [10] and in assay [6] was inactive. Besides, the call in [7] was inactive.
On to `CCOC(=O)[C@]1(c2ccccc2)Oc2ccccc2[C@@H]1N`, for which the call in assay [1], in assay [2], in [4], in assay [10] and in [6] was inactive. Besides, the concentration at half-maximal activity (AC50) in assay [7] is 58.2 µM (active).
For the molecule `Nc1ccc(N=Nc2ccccc2)cc1`, the result in assay [1], in [3], in assay [4], in assay [5], in [10] and in assay [6] was inactive. The outcome in assay [7] was inactive.
